According to the supplement of paper PMC11732987, “Enantioselective OTUD7B fragment discovery through chemoproteomics screening and high-throughput optimisation” (Communications Chemistry, 2025):

What was measured:
Assay in all cases: log2 ratio of Biotin-Ahx-Ub-VS probe labelling (compound/DMSO); higher = less target engagement, active = hit call of the paper (q ≤ 0.05, log2 ratio ≤ -1)
Conditions in all cases: treatment time: 3 h
[1] = compound: CCC1N(CCc2sccc12)C(=O)CCl
Outline: (§1)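 HEK293T lysate (495 µg per sample, in Tris/CHAPS/IGEPAL buffer with protease inhibitors) was exposed in triplicate to compound at 50 or 200 µM, or to DMSO, for 3 h, then to Biotin-Ahx-Ub-VS (0.5 µM final) for 1 h. The labelled DUBs were enriched on NeutrAvidin, digested with LysC and trypsin, and analysed by diaPASEF LC-MS/MS. Average base-two log ratios of compound over DMSO came from median-normalised label-free quantities by unpaired t-test. Only proteins with at least 2 unique peptides were used.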

[2] = compound: CN1c2ccccc2C(CS1(=O)=O)NC(=O)CCl
Outline: as §1

[3] = compound: Cl.ClCC(=O)N1CCc2ncncc2C1
Outline: as §1

[4] = compound: Cl.Cn1ncc2C(CCCc12)NC(=O)CCl
Outline: as §1

[5] = compound: ClCC(=O)NC1CCOc2ccccc12
Outline: as §1

[6] = compound: ClCC(=O)NC1CCCc2ccccc12
Outline: (§2)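 Each value is an average ratio of compound to vehicle, calculated by unpaired t-test. Lysate from HEK293T cells (495 µg per sample) was incubated in triplicate with compound over a concentration range or vehicle for 3 h and then with Biotin-Ahx-Ub-VS (0.5 µM final) for 1 h. Probe-labelled deubiquitinases were captured on NeutrAvidin, digested and run by diaPASEF LC-MS/MS, with Spectronaut label-free quantities normalised to the global median. Ratios are log2, and only proteins with at least two unique peptides were used.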

[7] = compound: ClCC(=O)N[C@@H]1CCCc2ccccc12
Outline: as §2

[8] = compound: ClCC(=O)N[C@H]1CCCc2ccccc12
Outline: as §2

[9] = compound: CCC1N(CCc2cc(OC)c(Cl)cc12)C(=O)CCl
Outline: as §1

[10] = compound: CCCC1N(CCc2cc(OC)c(OC)cc12)C(=O)CCl
Outline: as §1

Measured: log2 ratio of Biotin-Ahx-Ub-VS probe labelling

EIF3H (UniProt O15372)
UniProt O15372, sequence (O15372 whole entry): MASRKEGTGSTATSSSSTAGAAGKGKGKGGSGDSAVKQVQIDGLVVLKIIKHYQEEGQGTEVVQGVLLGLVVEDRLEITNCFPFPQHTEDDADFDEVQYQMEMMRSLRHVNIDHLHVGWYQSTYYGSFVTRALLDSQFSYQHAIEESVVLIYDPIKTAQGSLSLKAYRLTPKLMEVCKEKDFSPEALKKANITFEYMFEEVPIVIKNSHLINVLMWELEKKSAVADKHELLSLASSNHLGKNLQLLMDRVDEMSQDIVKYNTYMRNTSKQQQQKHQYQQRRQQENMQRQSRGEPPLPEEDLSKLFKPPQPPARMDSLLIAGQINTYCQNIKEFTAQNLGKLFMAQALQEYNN
inactive: [1]; compound concentration: 50uM 4e-05 | [1]; compound concentration: 200uM -0.0195 | [2]; compound concentration: 50uM 0.0525 | [2]; compound concentration: 200uM 0.0675 | [3]; compound concentration: 50uM -0.0138 | [3]; compound concentration: 200uM -0.124 | [4]; compound concentration: 50uM -0.0892 | [4]; compound concentration: 200uM -0.0788 | [5]; compound concentration: 50uM 0.0209 | [5]; compound concentration: 200uM -0.0491 | [6]; compound concentration: 0.78uM -0.172 | [6]; compound concentration: 1.56uM 0.005 | [6]; compound concentration: 3.13uM 0.0821 | [6]; compound concentration: 6.25uM -0.12 | [6]; compound concentration: 12.5uM -0.146 | [6]; compound concentration: 25uM -0.153 | [6]; compound concentration: 50uM 0.125 | [6]; compound concentration: 100uM 0.0329 | [6]; compound concentration: 200uM -0.275 | [7]; compound concentration: 0.78uM -0.105 | [7]; compound concentration: 1.56uM 0.0364 | [7]; compound concentration: 3.13uM -0.02 | [7]; compound concentration: 6.25uM 0.0572 | [7]; compound concentration: 12.5uM 0.182 | [7]; compound concentration: 25uM -0.109 | [7]; compound concentration: 50uM 0.0801 | [7]; compound concentration: 100uM 0.0419 | [7]; compound concentration: 200uM 0.454 | [8]; compound concentration: 0.78uM 0.0712 | [8]; compound concentration: 1.56uM -0.0618 | [8]; compound concentration: 3.13uM -0.213 | [8]; compound concentration: 6.25uM 0.288 | [8]; compound concentration: 12.5uM 0.201 | [8]; compound concentration: 25uM 0.184 | [8]; compound concentration: 50uM 0.306 | [8]; compound concentration: 100uM -0.0743 | [8]; compound concentration: 200uM 0.179 | [9]; compound concentration: 50uM -0.165 | [9]; compound concentration: 200uM -0.139 | [10]; compound concentration: 50uM 0.00258 | [10]; compound concentration: 200uM 0.0942
